Cycloheximide cs: affects cycloheximide protein synthesis inhibition readout, counter-screen | cell reporter, cycloheximide protein synthesis inhibition counterscreen | max response, % | 300,000 compounds, 12% hits | AID 2314; in the data active = max response mostly above about 13%, no sharp cut-off; inactive = mostly below about 14%; note: read at 38.3 µM for the half of the compounds with a filed dose; 0% is about no effect
LmPK inhibitor: blocks Leishmania mexicana pyruvate kinase activity; Q27686; purified LmPK, Kinase-Glo ATP luminescence, 1 h; Potency, µM (doses to about 57.5 µM), inactives show top-dose activity change, negative = inhibition, hits mostly inhibitors; 290,000 compounds, 0.37% hits; note: potency is the fitted concentration of half-maximal effect; % is set by controls: 0 for no effect and ±100 for the full control effect
Target sequence (Q27686 whole entry, looked up): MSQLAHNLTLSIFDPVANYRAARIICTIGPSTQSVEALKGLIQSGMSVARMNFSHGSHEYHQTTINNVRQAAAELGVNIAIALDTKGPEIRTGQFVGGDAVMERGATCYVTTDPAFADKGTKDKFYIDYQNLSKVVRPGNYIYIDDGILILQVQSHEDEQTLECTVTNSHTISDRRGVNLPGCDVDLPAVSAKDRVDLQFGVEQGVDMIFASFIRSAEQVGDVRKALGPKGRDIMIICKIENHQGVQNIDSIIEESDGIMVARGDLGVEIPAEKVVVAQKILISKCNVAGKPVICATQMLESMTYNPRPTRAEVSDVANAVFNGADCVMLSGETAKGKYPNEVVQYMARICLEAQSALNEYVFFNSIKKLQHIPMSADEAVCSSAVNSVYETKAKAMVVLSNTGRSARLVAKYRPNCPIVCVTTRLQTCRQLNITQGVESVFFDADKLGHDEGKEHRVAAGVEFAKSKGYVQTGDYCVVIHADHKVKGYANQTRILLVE
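Kinase-Glo luminescence read after 1 h RT reaction of 0.1 nM LmPK with 0.5 mM PEP and 0.1 mM ADP. Activity scaled between uninhibited and enzyme-free controls.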
Pf growth 96h: inhibits malaria parasite growth, 96 h; P. falciparum luciferase reporter growth, 96 h; 320,000 compounds, 6.9% hits; Potency, µM (series often up to 28.7 µM), without a hit: top-dose activity change, negative = inhibition, usual class: inhibitors; note: potency is the fitted concentration of half-maximal effect; % is set by controls: 0 for no effect and ±100 for the full control effect
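Delayed-death screen, second-generation endpoint: infected erythrocytes, 2% hematocrit, 0.05% parasitemia final; 96 hours at 37 C, 5% CO2; luciferase detection reagent; luminescence decrease equals reduced growth.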
Shiga toxin inh: inhibitors of Shiga toxin in Vero cells | 290,000 compounds, 9.2% hits | Vero cells, Shiga toxin protein synthesis inhibition reporter | AID 2315 | inhibition, % at 38.7 µM; in the data active = inhibition mostly above about 28%, no sharp cut-off; inactive = mostly below about 43%; note: 0% is about no effect
Pf growth 48h: P. falciparum growth inhibition at 48 hours (one generation) | P. falciparum luciferase growth in erythrocytes, 48 h | Potency, µM (top dose mostly 28.7 µM), without a hit: at the highest dose activity change, negative = inhibition, usual class: inhibitors | 310,000 compounds, 5.9% hits; note: potency is the fitted concentration of half-maximal effect; % is set by controls: 0 for no effect and ±100 for the full control effect
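Parasite viability was followed by luminescence of a genomically integrated firefly luciferase. Cultures held 0.1% parasitemia at 2% hematocrit (final), incubated under 5% CO2 at 37 C.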
The depositor's hits bear a star; i = inactive; ? = inconclusive; . = not tested or not shown; + = active, no number; [ ] = dose if it differs, or a comment. Only some compounds are listed: those with a hit (about 22% of all), similar ones and a draw of the others. Unless noted, calls come from the whole dose curve; as a rule, active = well fitted inhibition curve with a large enough effect; inconclusive = small, poorly fitted or top-dose-only effect, or another doubt; inactive = no such curve, though single readings can be large or run the other way.

SMILES	Cycloheximide cs	LmPK inhibitor	Pf growth 96h	Shiga toxin inh	Pf growth 48h
c1ccc2c(Cn3ccnc3)cccc2c1	5.9	-0.3%	?	-8.2	?
Cc1ccc(NC(=O)N(CCCN2CCOCC2)Cc2cc3cc4c(cc3[nH]c2=O)OCO4)cc1	-3.9	-2.4%	13.1µM*	28.0	0.928µM*
COCCNC(=O)C(c1ccc(C)o1)N(C(=O)Cn1nnc2ccccc21)c1ccccc1 (configuration not stated)	-0.4	3.3%	?	-7.9	-18.7%
Cc1ccc(-n2nc3c(c2NC(=O)c2ccco2)CS(=O)(=O)C3)c(C)c1	-4.4	-1.4%	?	5.7	-5.6%
COc1ccc([C@H]2[C@H](C(=O)C(C)(C)C)N3N=Cc4ccccc4C3C23C(=O)OC(C)(C)OC3=O)cc1 (some centres not stated)	-4.0	-3.4%	6.9%	-8.2	-21.7%
CS(=O)(=O)NC(=O)CCC/C=C\C[C@H]1C(=O)C[C@@H](O)[C@@H]1/C=C/[C@@H](O)COc1ccccc1	-6.5	.	.	-13.3	.
O=C(c1ccccc1Oc1ccccc1)N1CCN(c2ccccc2)CC1	6.1	7.9%	14.7µM*	9.4	?
O=C(NCc1ccc(F)cc1)c1cc2sccc2n1Cc1ccc(F)cc1	-0.9	-0.8%	10.4µM*	1.7	?
COc1cc2c(cc1OC)/C(=C/C(=O)c1ccc(F)cc1)NCC2	1.2	6.0%	11.7µM*	-10.1	?
COc1cc(/C=C2/SC(=S)N(CCC(=O)Nc3ccccc3)C2=O)cc(OC)c1OC	-2.3	-4.9%	20.2%	-6.2	-11.3%
CC(C)CC(NC(=O)C(COCc1ccccc1)NC(=O)OC(C)(C)C)C(=O)NN (configuration not stated)	11.1	1.1%	-35.0%	-6.6	?
CCS(=O)(=O)N1CCN(c2ccc([N+](=O)[O-])c(NC(C)c3ccccc3)c2)CC1 (configuration not stated)	-5.2	3.9%	?	-11.2	?
CCN1CCN(c2ccc(S(=O)(=O)N3CCCCC3)cc2NC(=O)/C=C/c2ccc(OC(F)F)cc2)CC1	.	.	4.15µM*	.	9.28µM*
COc1ccccc1CNCC(=O)N1CC(=O)Nc2ccccc21	-1.9	-9.6%	0.0%	-11.1	14.5%
O=C(CSc1ncc(-c2ccccc2)[nH]1)Nc1cccc(O)c1	11.6*	11.8%	20.5%	34.1	.
Cn1nc(-c2ccc(C(=O)Nc3cccnc3)cc2)c2ccccc2c1=O	0.4	1.3%	?	-6.3	6.57µM*
O=[N+]([O-])c1ccc(O)c(N=Cc2sc3ccccc3c2O)c1	60.0*	-23.8%	?	60.7*	?
COc1ccc(OC)c(C2=NOC(C(=O)Nc3ccccc3SC)C2)c1 (configuration not stated)	9.4	3.1%	?	-6.3	.
CCN(CC(=O)Nc1ccccc1C(F)(F)F)C(=O)C1CSC2(C)CCC(=O)N12 (configuration not stated)	.	.	10.9%	.	7.2%
S=C(NCCc1ccccc1)NC1CC1	3.7	-2.8%	-24.3%	17.1	18.6%
CN1CCN(C(=O)/C=C/c2cccc(Cl)c2)CC1	16.7*	1.6%	0.0%	20.4	-4.9%
Cc1cccc(N=Nc2c(C)c(C#N)c(O)[nH]c2=O)c1	13.7*	-1.5%	52.2%	8.1	24.6%
COc1ccc(NS(=O)(=O)c2cc(NC(=O)[C@@H](NC(=O)c3ccccc3)C(C)C)ccc2C)cc1	-2.7	-0.2%	9.28µM*	-1.7	9.28µM*
COc1ccc(Oc2coc3cc(O)ccc3c2=O)cc1	17.9	-4.9%	?	24.9	29.7%
COc1cccc(NC(=O)CNC(=O)c2cccs2)c1	25.9*	-0.8%	.	60.7*	57.7%
SMILES	Cycloheximide cs	LmPK inhibitor	Pf growth 96h	Shiga toxin inh	Pf growth 48h
COc1cccc(CN2CC(C(=O)N(C)Cc3ccnc4ccccc34)CCC2=O)c1 (configuration not stated)	-0.5	-1.2%	?	-2.3	-0.7%
Cc1n[nH]c(C)c1N1C(=O)c2cccc3c(N4CCCCCC4)ccc(c23)C1=O	1.5	2.0%	?	-18.6	?
CCOC(=O)N/N=C/c1ccc(N(CC)CC)cc1O	22.5*	0.7%	4.15µM*	62.1*	?
CCOc1ccc(NS(=O)(=O)c2ccc(NC(=O)[C@@H]3CCCC[C@@H]3C(=O)O)cc2)cc1	-5.3	2.0%	-0.5%	-12.9	33.2%
CCOc1cccc(C(=O)Nc2cccc(C(C)=O)c2)c1	39.5*	-1.9%	3.29µM*	68.3*	119.9%
Cc1cc(=O)oc2cc(OCC(=O)Nc3nccs3)ccc12	34.8*	0.1%	383.8%	74.1*	107.9%
Cc1ccn2c(=O)nc(SCC(=O)Nc3ccc4c(c3)OCCO4)nc2c1	.	.	27.3%	.	10.6%
Cc1cccc(C(=O)N2CC(=O)Nc3ccc(F)cc3C2c2ccc(F)cc2)c1 (configuration not stated)	-2.4	1.4%	-1.0%	-12.3	-8.0%
CC1CCCCC1NC(=O)c1ccc(S(=O)(=O)NCc2ccco2)cc1 (configuration not stated)	39.6*	3.0%	?	62.4*	?
COc1ccccc1-c1nnc(SCC(=O)N2CCOCC2)o1	21.5	-6.7%	24.2%	20.9	52.5%
COC(=O)COc1ccc(NC(=O)c2ccco2)cc1	15.9*	-13.6%	0.0%	22.1	6.9%
Cc1ccc(C)c2[nH]c(=O)c(CN(CCN3CCCC3)C(=O)Nc3cccc(Cl)c3)cc12	-5.2	2.2%	5.3%	-6.4	2.33µM*
COc1ccc(-c2cc(C(=O)N3CCCCCC3)no2)cc1	19.7*	-2.8%	10.0%	69.8*	180.8%
O=c1[nH]nc(Cc2ccc([N+](=O)[O-])cc2)c2ccccc12	1.0	7.4%	-5.3%	-8.0	-24.0%
C=CCOc1ccc(/C(O)=C2/C(=O)C(=O)N(CCCn3ccnc3)C2c2ccco2)cc1 (configuration not stated)	31.7*	-1.0%	-37.6%	64.7*	43.3%
O=c1c2cc3c(=O)n(-c4ccccc4O)c(=O)c3cc2c(=O)n1-c1ccccc1O	27.0*	-5.3%	-14.8%	105.7*	1.2%
COC(=O)c1ccccc1NC(=O)/C=N/O	-4.1	-2.5%	.	-18.5	18.3%
COc1ccc(C)cc1NC(=O)NNC(=O)c1ccoc1C	+	-2.7%	-54.7%	31.0*	72.1%
COc1ccc(NS(=O)(=O)c2cc(NC(=O)c3ccccc3F)ccc2N2CCCC2)cc1	7.6	1.3%	?	16.2	?
COc1ccc(CNc2nc3ccccc3n2Cc2ccccc2)cc1OC	-5.3	4.7%	-7.0%	-9.6	0.8%
CC(=O)N1CCN(C(=O)c2ccco2)CC1	3.1	0.0%	107.9%	-1.7	18.5%
Cc1ccc(C)c(/C=N/n2cc(-c3ccccc3)[nH]c2=S)c1	3.1	2.1%	?	32.9	?
CCOC(=O)C1(CCCc2ccccc2)CCN(C(=O)c2cncs2)CC1	-3.2	3.6%	i	11.3	?
COc1cccc(C(=O)C2CN(C)CC2c2ccc(Cl)cc2)c1 (configuration not stated)	-4.8	1.4%	?	-6.2	?
O=c1c(-c2ccc(Br)cc2)coc2c(CN3CCCCC3)c(O)ccc12	-1.0	0.0%	2.33µM*	-4.5	1.65µM*
O=S(=O)(/C=C/c1ccccc1)Oc1ccccc1	28.4*	-0.6%	3.29µM*	20.7	.

Source: PubChem
